Reference: publication PMC5540273 (PLoS ONE, 2017)
Several values for one entry are separate records, joined by “and”; a condition that tells them apart may be missing. Identical values can stand only once. Like-named read-outs stand apart in the source and are kept apart here.

Experiments:
ULK2 = conditions: concentration: 1 μM, replicates: in singlicate, n = 1
ULK3 = conditions: concentration: 1 μM, replicates: in singlicate, n = 1
VPS34 = tested on: T1, VPS34; conditions: concentration: 1 μM, replicates: in singlicate, n = 1
T1 construct: gene PIK3C3

VRK2 = conditions: concentration: 1 μM, replicates: in singlicate, n = 1
WEE1 = conditions: concentration: 1 μM, replicates: in singlicate; n = 1
WEE2 = conditions: concentration: 1 μM, replicates: in singlicate, n = 1
WNK1 = conditions: concentration: 1 μM, replicates: in singlicate, n = 1
WNK2 = conditions: concentration: 1 μM, replicates: in singlicate, n = 1
WNK3 = conditions: concentration: 1 μM, replicates: in singlicate, n = 1
WNK4 = conditions: concentration: 1 μM, replicates: in singlicate; n = 1
YANK1 = tested on: T2, YANK1; conditions: concentration: 1 μM, replicates: in singlicate, n = 1
T2 construct: gene STK32A

YANK2 = tested on: T3, YANK2; conditions: concentration: 1 μM, replicates: in singlicate, n = 1
T3 construct: gene STK32B

YANK3 = tested on: T4, YANK3; conditions: concentration: 1 μM, replicates: in singlicate, n = 1
T4 construct: gene STK32C

YES = tested on: T5, YES; conditions: concentration: 1 μM, replicates: in singlicate; n = 1
T5 construct: gene YES1

YSK1 = tested on: T6, YSK1; conditions: concentration: 1 μM, replicates: in singlicate; n = 1
T6 construct: gene STK25

YSK4 = tested on: T7, YSK4; conditions: concentration: 1 μM, replicates: in singlicate, n = 1
T7 construct: gene MAP3K19

ZAK = conditions: concentration: 1 μM, replicates: in singlicate, n = 1
ZAP70 = conditions: concentration: 1 μM, replicates: in singlicate, n = 1
p38-alpha = tested on: T8, p38-alpha; conditions: concentration: 1 μM, replicates: in singlicate, n = 1
T8 construct: gene MAPK14

VEGFR2 = tested on: T9, VEGFR2; conditions: concentration: 1 μM, replicates: in singlicate, n = 1
T9 construct: gene KDR
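Note: KINOMEscan kinase panel screen.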

## O=C(Nc1ccccc1)Nc1ccc(Oc2ccc3nccn3n2)cc1
ULK2
  %Inh: 0%
ULK3
  %Inh: 2%
VPS34
  %Inh: 14%
VRK2
  %Inh: 0%
WEE1
  %Inh: 3%
WEE2
  %Inh: 13%
WNK1
  %Inh: 0%
WNK2
  %Inh: 0%
WNK3
  %Inh: 0%
WNK4
  %Inh: 0%
YANK1
  %Inh: 0%
YANK2
  %Inh: 0%
YANK3
  %Inh: 0%
YES
  %Inh: 11%
YSK1
  %Inh: 0%
YSK4
  %Inh: 0%
ZAK
  %Inh: 4%
ZAP70
  %Inh: 0%
p38-alpha
  %Inh: 0%

## COc1ccc(Nc2nccc(N3CCC(NC(=O)c4cccc(NC(C)=O)c4)C3)n2)cc1 (stereo not drawn) [GSK1379732]
ULK2
  %Inh: 0%
ULK3
  %Inh: 11%
VEGFR2
  %Inh: 0%
VPS34
  %Inh: 22%
VRK2
  %Inh: 41%
WEE1
  %Inh: 5%
WEE2
  %Inh: 7%
WNK1
  %Inh: 0%
WNK2
  %Inh: 11%
WNK3
  %Inh: 0%
WNK4
  %Inh: 100%
YANK1
  %Inh: 22%
YANK2
  %Inh: 0%
YANK3
  %Inh: 20%
YES
  %Inh: 0%
YSK1
  %Inh: 11%
YSK4
  %Inh: 5%
ZAK
  %Inh: 10%
ZAP70
  %Inh: 0%
p38-alpha
  %Inh: 30%

## COc1cc2ncnc(Nc3ccc(OCc4ccccc4Br)c(Cl)c3)c2cc1OC.Cl [GI261590]
ULK2
  %Inh: 0%
ULK3
  %Inh: 3%
VEGFR2
  %Inh: 0%
VPS34
  %Inh: 0%
VRK2
  %Inh: 11%
WEE1
  %Inh: 0%
WEE2
  %Inh: 0%
WNK1
  %Inh: 14%
WNK2
  %Inh: 0%
WNK3
  %Inh: 22%
WNK4
  %Inh: 52%
YANK1
  %Inh: 0%
YANK2
  %Inh: 0%
YANK3
  %Inh: 21%
YES
  %Inh: 31%
YSK1
  %Inh: 0%
YSK4
  %Inh: 33%
ZAK
  %Inh: 33%
ZAP70
  %Inh: 19%
p38-alpha
  %Inh: 63%

## C[C@@H]1CCN(C(=O)CO)C[C@@H]1N(C)c1ncnc2[nH]ccc12
ULK2
  %Inh: 0%
ULK3
  %Inh: 12%
VEGFR2
  %Inh: 0%
VPS34
  %Inh: 0%
VRK2
  %Inh: 0%
WEE1
  %Inh: 0%
WEE2
  %Inh: 0%
WNK1
  %Inh: 0%
WNK2
  %Inh: 0%
WNK3
  %Inh: 0%
WNK4
  %Inh: 0%
YANK1
  %Inh: 19%
YANK2
  %Inh: 0%
YANK3
  %Inh: 0%
YES
  %Inh: 0%
YSK1
  %Inh: 0%
YSK4
  %Inh: 7%
ZAK
  %Inh: 7%
ZAP70
  %Inh: 0%
p38-alpha
  %Inh: 5%

## COc1ccc(-c2nc3n(c2-c2ccncc2)CCC3)cc1 [SKF-104493]
ULK2; 1 µM
  %Inh: 13% and 0%
ULK3; 1 µM
  %Inh: 13% and 0%
VEGFR2; 1 µM
  %Inh: 15% and 0%
VPS34; 1 µM
  %Inh: 28% and 20%
VRK2; 1 µM
  %Inh: 7% and 0%
WEE1
  %Inh: 0%
WEE2; 1 µM
  %Inh: 13% and 0%
WNK1; 1 µM
  %Inh: 27% and 0%
WNK2; 1 µM
  %Inh: 0% and 21%
WNK3; 1 µM
  %Inh: 33% and 16%
WNK4
  %Inh: 17%
YANK1; 1 µM
  %Inh: 0% and 10%
YANK2; 1 µM
  %Inh: 13% and 0%
YANK3; 1 µM
  %Inh: 0% and 4%
YES
  %Inh: 0%
YSK1
  %Inh: 0%
YSK4; 1 µM
  %Inh: 0% and 100%
ZAK; 1 µM
  %Inh: 0% and 8%
ZAP70; 1 µM
  %Inh: 0% and 8%
p38-alpha; 1 µM
  %Inh: 80% and 97.8%

## CCc1nc(-c2cccc(N(C)S(=O)(=O)c3ccccc3)c2)c(-c2ccnc(Nc3ccc(N4CCN(C(C)=O)CC4)nc3)n2)s1 [GSK1645895]
ULK2
  %Inh: 0%
ULK3
  %Inh: 9%
VEGFR2
  %Inh: 31%
VPS34
  %Inh: 0%
VRK2
  %Inh: 0%
WEE1
  %Inh: 0%
WEE2
  %Inh: 0%
WNK1
  %Inh: 3%
WNK2
  %Inh: 0%
WNK3
  %Inh: 16%
WNK4
  %Inh: 0%
YANK1
  %Inh: 5%
YANK2
  %Inh: 18%
YANK3
  %Inh: 11%
YES
  %Inh: 33%
YSK1
  %Inh: 26%
YSK4
  %Inh: 29%
ZAK
  %Inh: 83%
ZAP70
  %Inh: 0%
p38-alpha
  %Inh: 60%

## Cn1ccc2ncnc(Oc3ccc(NC(=O)Nc4cccnc4)c(Cl)c3)c21
ULK2
  %Inh: 8%
ULK3
  %Inh: 0%
VEGFR2
  %Inh: 74%
VPS34
  %Inh: 0%
VRK2
  %Inh: 0%
WEE1
  %Inh: 0%
WEE2
  %Inh: 28%
WNK1
  %Inh: 0%
WNK2
  %Inh: 0%
WNK3
  %Inh: 0%
WNK4
  %Inh: 0%
YANK1
  %Inh: 0%
YANK2
  %Inh: 13%
YANK3
  %Inh: 7%
YES
  %Inh: 0%
YSK1
  %Inh: 0%
YSK4
  %Inh: 0%
ZAK
  %Inh: 3%
ZAP70
  %Inh: 0%
p38-alpha
  %Inh: 14%

## Cl.Cl.c1ccc(-c2cc3ccncc3cc2OC2CCNCC2)cc1 [GSK1122999]
ULK2
  %Inh: 0%
ULK3
  %Inh: 4%
VEGFR2
  %Inh: 0%
VPS34
  %Inh: 67%
VRK2
  %Inh: 0%
WEE1
  %Inh: 5%
WEE2
  %Inh: 11%
WNK1
  %Inh: 7%
WNK2
  %Inh: 0%
WNK3
  %Inh: 0%
WNK4
  %Inh: 28%
YANK1
  %Inh: 20%
YANK2
  %Inh: 0%
YANK3
  %Inh: 0%
YES
  %Inh: 15%
YSK1
  %Inh: 8%
YSK4
  %Inh: 64%
ZAK
  %Inh: 0%
ZAP70
  %Inh: 0%
p38-alpha
  %Inh: 4%
